VACV Venus inh: inhibitors of vaccinia virus (Venus reporter) | Vaccinia virus Venus reporter expression, fluorescence | Potency, µM (titrated, usually from 36.5 µM), without a hit: top-dose activity change, negative = inhibition, actives largely listed as inhibitors | 330,000 tested, 0.46% active; calls by dose curve; tested in A549 cells; further: nearly all actives have a fitted effect of over 30% in size
HCV inh: HCV inhibition; Huh7.5.1 HCVcc-Cre infection, luciferase reporter, 44 h; Potency, µM (doses to about 41.8 µM), for the others: top-dose activity change, negative = inhibition, usual class: inhibitors; 340,000 tested, 3.4% active; AID 651820; active means well fitted inhibition curve with a large enough effect; inconclusive means small, poorly fitted or top-dose-only effect, or another doubt; inactive means no such curve, though single readings can be large or run the other way
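1,000 cells/well; 4 h culture; + compound; + HCVcc-Cre (~0.5 moi); 44 h; luciferase substrate, RT 15 min; read 15 sec.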
VACV mCherry inh: inhibitors of vaccinia virus infection (mCherry reporter signal); Potency, µM (doses to about 36.5 µM), inactives show at the highest dose activity change, negative = inhibition, actives largely listed as inhibitors; Vaccinia virus mCherry reporter infection, fluorescence; AID 720579; 310,000 tested, 0.63% active; calls by dose curve; tested in A549 cells; further: nearly all actives have a fitted effect of over 35% in size
* hit, by the source's call; i = inactive; ? = inconclusive; · = not tested or not shown; [ ] = remark or other dose. Hits are enriched below; roughly 3.3% of the tested compounds scored in any of these assays. On the % scale 0 is the no-effect control and ±100 the full control effect; potency means the concentration at half of the fitted maximal effect.

SMILES	VACV Venus inh	HCV inh	VACV mCherry inh
CCC(C(=O)NCCC(C)C)n1ccc2cc(S(=O)(=O)N3CCCCC3)ccc21 (stereo not drawn)	0.0%[7.34 µM]	10µM*	i[7.34 µM]
CC[n+]1c(/C=C/c2ccc(OC)c(OC)c2)ccc2ccccc21	·	1.9%	·
O=C1CCC[C@@H]2C[C@@]3(C[C@@H]4CCN1[C@H]24)Nc1ccccc1NC3=NC1CCCCC1	-15.0%	·	i
COc1cc(NC(=O)C2CC(c3c(F)cccc3Cl)=NO2)cc(OC)c1OC (stereo not drawn)	-18.5%	25.1µM*	-12.4%
COCCNc1nc(-c2cc(-c3ccccc3)on2)cc(C(C)C)n1	-15.4%	10µM*	-7.3%
CC1CCCN(CCCOc2ccc(Cl)cc2Br)C1 (stereo not drawn)	-25.1%	-25.3%	-24.7%
COc1ccc(/C=N/NC(=O)c2[nH]c(C)c(C(=O)N/N=C/c3ccc(OC)cc3)c2C)cc1	-11.9%	?	i
CCOC(=O)C1CCN(Cc2ccccc2C(F)(F)F)CC1	·	8.1%	·
CCOC(=O)N1CCN(S(=O)(=O)c2ccc(C(=O)NNc3nc4cc(C)cc(C)c4s3)cc2)CC1	?	3.55µM*	12.6µM*
Cc1cc(S(=O)(=O)Nc2cc3c(cc2NCc2ccccc2)n(C)c(=O)n3C)ccc1F	-5.4%	·	-16.7%
COCCCN1C(=O)/C(=C\c2cccs2)C(C(=O)OC)=C1C	-6.5%	2.3%	?
Cc1ccc(Cn2cc(CCC(=O)NCC(C)c3ccccc3)c3ccccc32)cc1 (stereo not drawn)	-14.9%	·	-17.7%
C/C(=N\Nc1nc(N)cc(Cl)n1)c1ccc(F)cc1	-13.8%	?	-10.6%
O=C(OCc1ccc(C(=O)c2ccccc2)cc1)c1cccc(-c2nnc(-c3ccccc3)o2)c1	·	14.1µM*	·
COCCN(C)C(=O)c1cnn(-c2ncc3c(n2)-c2ccccc2CCC3)c1C1CC1	2.9%	·	-7.6%
Cn1c(C=O)c(C#Cc2ccccc2)c2ccccc21	?	7.94µM*	?
CCCCn1nnnc1C(c1cc2ccccc2o1)N1CCN(C(=O)OC(C)(C)C)CC1 (stereo not drawn)	3.0%	·	-8.1%
CCOCCCNc1nc(C(F)(F)F)nc2c1nnn2Cc1ccccc1Cl	·	11.2µM*	·
Brc1cccc(OCCSc2ncccn2)c1	-0.6%	-10.6%	-5.8%
CCCCCn1c(CN2CCN(Cc3ccccc3)CC2)nc2c1c(=O)n(C)c(=O)n2C	·	-14.9%	·
CC(C)CSc1nnc(CNC(=O)c2ccccn2)n1C	-16.2%	·	i
CCCC(CCC)C(=O)Nc1cc(-c2cn3cccnc3n2)ccc1OC	-6.3%	·	0.9%
COc1ccc(CN2CCNC(=O)C2CC(=O)N(C)CC2CCOCC2)cc1C (stereo not drawn)	-12.8%	-13.3%	-1.8%
c1ccc(-c2nc3c([nH]2)CCc2nonc2-3)cc1	11.8%	5.2%	-4.3%
CCOC(=O)N1CCN(Cc2ccc3c(c2)CN(C(=O)c2cc(-c4ccccc4)on2)CCO3)CC1	-18.7%	·	-24.4%
SMILES	VACV Venus inh	HCV inh	VACV mCherry inh
Cc1c(Cl)cccc1NC(=O)CCS(=O)(=O)c1cccc2nsnc12	-7.0%	·	-18.6%
Oc1ccccc1N=Nc1ccccc1O	?	0.891µM*	?
c1ccc(-c2cc3ccccc3nc2N2CCCC2)cc1	-12.6%	?	·
COc1ccccc1C(=O)NC(=O)COC(=O)c1ccc([N+](=O)[O-])cc1Cl	-4.6%	-18.6%	-17.4%
COc1cccc2c(N/N=C/c3ccc(O)c(O)c3)cc(C)nc12	-6.7%	?	-8.5%
COc1ccc(NC(=O)C(=O)NCCc2csc3nc(-c4ccccc4C)nn23)cc1	-25.2%	·	-12.7%
Cc1ccc2[nH]c(=O)c(CN(CCO)Cc3nnnn3Cc3ccco3)cc2c1	-13.5%	·	11.5%
COc1ccc(-c2nc3c4ccccc4ccn3c2Cc2ccc(C)cc2)cc1OC	9.9%	·	1.3%
CCC[C@H]1NC(=O)[C@H](C)N(C)C(=O)C(C)(C)C(=O)C(C)NC(=O)[C@H](Cc2ccc(OC)cc2)N(C)C(=O)[C@H](C(C)C)N(C)C(=O)CNC(=O)[C@H](CC(C)C)N(C)C(=O)CNC(=O)[C@H]([C@@H](C)CC)OC(=O)[C@H]1C (stereo partly drawn)	0.316µM*	0.562µM*	?
CC12CCC(=O)N1C(C(=O)Nc1ccc(F)cc1)CS2 (stereo not drawn)	·	4.6%	·
COc1ccc(-c2[nH]c3c(c2-c2c(-n4cccc4)n(C)c(=O)[nH]c2=O)c(=O)[nH]c(=O)n3C)cc1F	-11.3%	·	-5.9%
COc1cccc(/C=N/NC(=O)c2c(C)nc3ccc(Br)cn23)c1O	·	4.47µM*	·
CCOc1ccc(NC(=O)c2cccc(OC(=S)N3CCOCC3)c2)cc1	-17.1%	-6.6%	-16.3%
Cc1cc(N)n2nc(C)c(-c3ccc(Cl)cc3)c2n1	?	11.2µM*	?
CCOC(=O)c1c(C)[nH]c(C)c1-c1ccccc1OC	?	11.8%	·
OC(COc1ccc(CNCCc2ccc(C(F)(F)F)cc2)cc1)CN1CCCCC1 (stereo not drawn)	9.5%	5.01µM*	-12.7%
O=C(NCc1ccccc1Cl)C1CCC(CNc2nc(=S)[nH]c3ccccc23)CC1 (stereo not drawn)	-6.5%	-28.4%	i
COc1cc(OC)c(/C=C/c2nc3ccccc3o2)c(OC)c1	-10.3%	·	-12.1%
CC1CN(C(=O)c2cc(Br)c(Br)s2)CC(C)O1 (stereo not drawn)	·	-2.4%	·
COc1cccc(/C=N/NC(=O)c2cccs2)c1	0.7%	2.6%	-11.3%
CN(C)S(=O)(=O)c1cccc(NC(=O)c2ccc(N3CCCC3=O)cc2)c1	·	22.4µM*	·
O=C(CSc1nnc(-c2ccc(Br)cc2)o1)N1CCN(C(=O)c2ccco2)CC1	5.01µM*	?	0.631µM*
CN1CCCN(C(=O)[C@@H]2C[C@@H](Sc3nc4ccccc4[nH]3)CN2Cc2ccc(OC(F)(F)F)cc2)CC1	-8.8%	·	-24.4%
CC(C)n1ncc2c(C(=O)Nc3ccccc3SCC(N)=O)cc(C3CC3)nc21	-17.3%	·	-17.9%
Nc1c(Cl)ncnc1N/N=C/c1ccnc2ccccc12	-7.5%	-16.3%	-17.4%
SMILES	VACV Venus inh	HCV inh	VACV mCherry inh
Oc1ccccc1C1C=C(c2ccc3c(c2)OCO3)NC(c2cccc(Cl)c2)N1 (stereo not drawn)	-5.7%	·	27.7%
CC(CNC(=O)c1cc2cc(S(=O)(=O)N3CCCCC3)ccc2n1C)c1ccccc1 (stereo not drawn)	-17.1%	·	-22.1%
N[C@@H](COP(=O)(O)O)C(=O)O	-5.7%	·	-12.5%
COc1ccc(/C=N/Nc2cc(C)nc3c(C)cccc23)cc1	·	12.6µM*	·
O=C(OCn1ncc(Br)c(Br)c1=O)c1ccc(F)cc1	10µM*	?	11.2µM*
CCOC(=O)CNC(=O)Cn1nc(N2CCN(c3ccccc3)CC2)ccc1=O	-1.8%	·	-0.4%
CN1CCN(C(c2ccccn2)c2cc(Cl)c3cccnc3c2O)CC1 (stereo not drawn)	-25.4%	?	-21.5%
Cc1cc(N)n(Cc2ccc(Cl)cc2)n1	-7.7%	4.1%	-16.5%
Cc1cc2c(cc1C)C(c1ccccc1OC(C)C)CC(=O)N2 (stereo not drawn)	-17.8%	8.91µM*	?
COc1ccc(-c2cc(C)no2)cc1S(=O)(=O)N1CCN(c2ccccn2)CC1	-19.2%	12.6µM*	-4.0%
COC(=O)C1=C(c2ccc(Cl)c(C(F)(F)F)c2)C[C@@H]2CC[C@H]1N2C(=O)N1CCCC1	-26.6%	31.6µM*	-5.5%
O=C1CNC(=S)N1Cc1cccc(Cl)c1	22.9%	-19.3%	i
O=C(N/N=C/c1ccccc1O)C(=O)N1CCCCCC1	-26.8%	-16.6%	7.94µM*
CCOC(=O)CNC(=O)N(C)[C@H]1C[C@H]2c3[nH]c4ccccc4c3CCN2C(=O)[C@H]1[C@H](C)O	-7.1%	·	i

Screens: PubChem, National Center for Advancing Translational Sciences (NCATS)
